# Measurements taken from PubChem BioAssay AID2685 (National Center for Advancing Translational Sciences (NCATS), 2010).
# Screen size: about 320,000 compounds; about 2,100 (0.66%) were called active. Roughly 53% stayed inconclusive and do not appear here. The call rests on the fitted dose curve; in most records, active means well fitted inhibition curve with a large enough effect in the signal ratio, with a control signal flat (not every such curve was filed as active); inconclusive means small, poorly fitted or top-dose-only effect, or effect the other way, or a change in a side signal; inactive means flat fitted curve, though single readings scatter; the % refers to the signal ratio. Only a selection was taken, and actives are over-represented in it overall.
# Experiment: qHTS Assay for Lipid Storage Modulators in Drosophila S3 Cells;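 on cell number change: cells counted by Cell Tracker Red CMTPX staining in the red channel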; on lipid storage change, negative = inhibition: on the % scale 0 is the no-effect control and ±100 the full control effect
# Conditions: BODIPY lipid droplet fluorescence, 18-24 h, cells fed with added oleic acid; cell number change: measured here: cell count max response; series mostly up to 46.1 µM; lipid storage change, negative = inhibition: at the top concentration
# Procedure, shortened: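 Laser-scanning cytometry quantifies lipid droplet accumulation (500–530 nm total intensity; droplet/cell object ratio) in oleic acid-fed (400 uM added) Drosophila S3 cells treated with a concentration series. 20 uM Triacsin C defined 100% inhibition.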
# Potency means the concentration at half of the fitted maximal effect.
SMILES,Potency,cell number change [%],outcome,"lipid storage change, negative = inhibition"
O=C(CN1CCN(CC(=O)Nc2ccccn2)CC1)Nc1ccccn1,29.1 µM (active),1.87,–,–
Cc1cccc(C)c1NC(=O)CN(C)C(=O)c1cccc(-n2cccc2)c1,–,–,–,9.6% [at 0.0737 µM] (inactive)
Cc1ccc(NS(=O)(=O)c2ccc(-c3ccc(=O)[nH]n3)o2)c(C)c1,–,3.54,–,-11.7% (inactive)
Cc1ccc(CNC(=O)Cc2nc3nc(C)cc(C)n3n2)cc1,–,1.61,–,-1.12% (inactive)
Cc1ccc(CNC(=O)C(N=C2NS(=O)(=O)c3ccccc32)C(C)C)cc1 (centres undefined),–,10.7,inactive,–
Cn1c(CCN2CCN(c3ccccn3)CC2)nc2cc(NS(=O)(=O)c3ccccc3)ccc21,–,8.74,–,8.02% (inactive)
CN(C)c1ncc(S(=O)(=O)c2ccccc2)c(=O)[nH]1,–,19.4,–,-2.86% (inactive)
O=C(Cn1ccc(C(F)(F)F)n1)N/N=C/c1ccc2c(c1)OCO2,–,4.92,–,11.3% (inactive)
Cc1nn(-c2ccccc2)c(Cl)c1/C=N/NC(=O)CNc1n[nH]c(=O)[nH]c1=O,–,11.6,–,-0.0956% (inactive)
O=C(N/N=C\c1cn(-c2ccccc2)nc1-c1ccccc1)c1ccc(Br)o1,23.1 µM (active),6.81,–,–
Cc1cccc(NC(=O)C2C(c3ccccc3)C2(Cl)Cl)c1C (centres undefined),–,10.7,–,-1.24% (inactive)
CCCCCCCC(=O)NN1CCOCC1,–,12.9,–,-8.3% (inactive)
COc1ccc(-c2noc(-c3ccccc3C(=O)Nc3cccc(OC)c3)n2)cc1,–,2.43,–,13.9% (inactive)
CCN(CC)S(=O)(=O)c1ccc(NN=C2CCN(C(C)C)CC2)c([N+](=O)[O-])c1,–,1.2,–,-5.99% (inactive)
O=C(Cc1ccccc1)c1ccc2c(c1)OCCO2,–,9.53,–,2.3% (inactive)
CC(C)Nc1nc(NC(C)C)nc(Nn2cnnc2)n1,–,-7.52,–,-11.9% (inactive)
COc1ccc(-c2cc(CNC(=O)CN3CCN(C)CC3)on2)cc1,4.11 µM (active),-114,–,–
O=C(CN1C(=O)c2cccnc2Oc2ccc(Cl)cc21)Nc1ccccc1F,–,-28,–,-6.56% (inactive)
C/C(N)=C(/C#N)C(=O)COC(=O)c1ccc(NC(N)=O)cc1,–,13.4,–,7.52% (inactive)
Cc1ccc(S(=O)(=O)CCc2nc3ccccc3s2)cc1,–,-0.805,–,3.52% (inactive)
Cn1c(-c2ccccn2)[n+](C)c2ccccc21,–,8.68,–,-16.5% (inactive)
CC(C)OC(=O)n1c(=S)oc2ccccc21,–,-3.93,–,-0.711% (inactive)

SMILES,Potency,cell number change [%],outcome,"lipid storage change, negative = inhibition"
CC(=O)Nc1ccc(OC(=O)c2cc([N+](=O)[O-])ccc2Cl)cc1,–,–,–,-0.987% (inactive)
CC(C)(C)c1ccc(OC(=O)Cn2c(C(F)(F)F)nc3ccccc32)cc1,13 µM (active),-15.3,–,–
CC1CN(C(=O)CN2C(=O)c3ccccc3C2=O)CC(C)O1 (centres undefined),23.1 µM (active),-24.9,–,–
COc1ccc(CCNC(=O)C2CC3Cn4c(nc5ccccc54)C3N2C)cc1 (centres undefined),–,-10.7,–,6.16% (inactive)
COc1ccc(/C=N/NC(=O)Cn2nc([N+](=O)[O-])cc2C)c(OC)c1OC,–,15.6,–,-1.52% (inactive)
S=C(c1cn(Cc2ccccc2)c2ccccc12)N1CCOCC1,–,4.05,–,5.71% (inactive)
CCN(CC)c1ccc(/C=N/NC(=O)C(O)(c2ccccc2)c2ccccc2)o1,20.6 µM (active),-15.7,–,–
CC(=O)N1N=C(c2ccncc2)OC12CCCCCC2,–,5.48,–,5.71% (inactive)
COc1cccc(NS(=O)(=O)c2ccc3c(c2)CCN3C(C)=O)c1,1.64 µM (active),-8.33,–,–
CC(C)C[C@H](NC(=O)C1(c2ccccc2)CCN(C(=O)[C@H]2CSCN2C(=O)OC(C)(C)C)CC1)C(=O)O,–,–,–,-0.167% (inactive)
O=C(O)CSc1nnc(-c2ccc(Cl)cc2Cl)n1-c1ccccc1,–,9.07,inactive,–
Cc1ccc(-c2nnn(CCC(=O)N3CCCCC3C)n2)cc1 (centres undefined),–,10.5,–,5.42% (inactive)
NC(=O)c1nsc(C(=O)N(CC(=O)NC2CCCC2)c2cnc3ccccc3c2)c1N,–,-18,–,-11% (inactive)
O=C(CNC(=O)c1ccco1)Nc1ccncc1,–,–,inactive,–
CCc1cccc(NC(=S)N(CCN(C)C)C(C)c2ccncc2)c1 (centres undefined),–,-2.18,–,15% (inactive)
CC(C)Nc1nc(NC(C)C)nc(SCC(N)=O)n1,–,-10.2,–,-7.46% (inactive)
Clc1ccc(CNC2CCCC2)cc1,20.6 µM (active),-30.8,–,–
CC1CN(S(=O)(=O)c2cccc(C(=O)Nc3ccccc3N3CCCCC3)c2)CC(C)O1 (centres undefined),23.1 µM (active),-19.1,–,–
NC(=O)c1nsc(C(=O)N(CC(=O)NC2CCCC2)c2ccc(F)c(Cl)c2)c1N,0.116 µM (active),-7.14,–,–
Nc1c(Cl)cc(C2=NCCn3c2c2ccc([N+](=O)[O-])cc2[n+]3[O-])cc1Cl,–,-13.5,inactive,–
COc1ccc(CCNC(=O)C(NC(=O)OCc2ccccc2)C(C)C)cc1OC (centres undefined),–,2.79,inactive,–
O=C(COC(=O)CCOc1ccccc1)NCCC1=CCCCC1,–,10.9,–,10.3% (inactive)
